IL-1B inflam inh: blocks inflammasome-driven IL-1 beta release | THP-1 LPS/ATP IL-1B secretion, AlphaLISA, 16 h; stronger effect = lower value | activity change, % at 57.5 µM | 4.7% of 360,000 active; in the data active = activity change below about -50%; inconclusive = mostly about -30% to -49%
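THP-1 cells pretreated 1 hr with compounds (up to 57.5 uM final), then stimulated with LPS (250 ng/mL final) plus ATP (1.25 mM final); secreted IL-1B measured by AlphaLISA after 16 hr, decreased signal indicating inhibition.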
TDP1 cell CPT: DT40-hTDP1 cell growth loss with CPT. chicken DT40 Tdp1-/-;hTDP1 cells + 20 nM CPT, ATP luminescence, 48 h. Potency, µM (titrated, usually from 46.2 µM), most hits filed as inhibitors. 12% of 420,000 active. AID 686979; note: nearly all actives have a fitted effect of over 55% in size
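Chicken DT40 Tdp1-/- cells stably complemented with human TDP1 were seeded at 400 cells/well in medium containing 20 nM camptothecin, exposed to pin-transferred compounds, and grown at 37 °C for at least 48 hr. Viability was read as ATP luminescence.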
12-LOX inh: inhibitors of human 12S-lipoxygenase ALOX12 | P18054 | purified 12hLO, xylenol orange hydroperoxide absorbance | Potency, µM (doses to about 108 µM), actives largely listed as inhibitors | 1.1% of 580,000 active | AID 1671190
Target sequence (P18054 whole entry, looked up): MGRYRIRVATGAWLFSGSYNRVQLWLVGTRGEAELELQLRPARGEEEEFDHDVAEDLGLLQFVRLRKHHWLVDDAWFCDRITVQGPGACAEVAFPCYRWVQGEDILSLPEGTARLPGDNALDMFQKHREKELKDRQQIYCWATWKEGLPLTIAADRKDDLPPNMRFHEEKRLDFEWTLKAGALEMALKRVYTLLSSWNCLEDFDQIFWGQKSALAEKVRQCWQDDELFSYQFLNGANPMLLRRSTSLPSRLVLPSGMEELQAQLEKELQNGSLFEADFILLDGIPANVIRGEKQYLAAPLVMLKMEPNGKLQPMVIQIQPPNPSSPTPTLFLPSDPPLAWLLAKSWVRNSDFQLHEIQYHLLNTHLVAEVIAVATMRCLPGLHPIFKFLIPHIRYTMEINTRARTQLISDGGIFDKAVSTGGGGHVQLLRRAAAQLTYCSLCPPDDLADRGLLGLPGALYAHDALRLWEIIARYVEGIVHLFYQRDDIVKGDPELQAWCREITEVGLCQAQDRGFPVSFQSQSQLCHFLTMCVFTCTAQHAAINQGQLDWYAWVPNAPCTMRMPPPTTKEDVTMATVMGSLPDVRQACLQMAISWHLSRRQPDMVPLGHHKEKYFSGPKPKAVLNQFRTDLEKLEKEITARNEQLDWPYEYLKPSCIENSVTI
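Purified human 12hLO at 150 nM in 25 mM Hepes, 0.01% Triton X-100, pH 7.0, preincubated 15 min at room temperature with compound. Reaction started with 40 uM arachidonic acid, 30 min at room temperature. Hydroperoxide measured by Fe-xylenol orange, 573/405 nm absorbance ratio.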
HT1080 IDH1KD tx: toxicity to HT-1080 IDH1 knockdown cells (counter line); HT-1080 IDH1 knockdown viability, ATP luminescence, 48 h; Potency, µM (top dose mostly 46.1 µM), usual class: cytotoxic; 2% of 360,000 active; AID 686971
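Luminescent ATP read-out (CellTiter-Glo, 10 min at room temperature) after 48 h compound exposure at 37 °C gave viability of IDH1-knockdown HT-1080 cells. Activity was normalised to DMSO and cell-free wells, then fitted as concentration-response curves.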
DT40 TDP1 no CPT: qHTS for Inhibitors of human tyrosyl-DNA phosphodiesterase 1 (TDP1): qHTS in cells in absence of CPT; DT40 Tdp1-/- hTDP1 cells, no CPT, ATP luminescence, 48 h; 15% of 420,000 active; Potency, µM (series often up to 46.2 µM), hits mostly inhibitors; note: nearly all actives have a fitted effect of over 55% in size
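Camptothecin absent (DMSO only). Human TDP1-complemented DT40 knockout cells, 400 cells/well, 37 °C for minimum 48 hr; ATP measured via CellTiter-Glo, 30 min dark incubation, luminescence.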
HT1080NT lethal: kills 2HG-producing HT-1080-NT fibrosarcoma cells. HT-1080-NT fibrosarcoma viability, CellTiter-Glo ATP luminescence, 48 h. Potency, µM (doses to about 46.1 µM), actives largely listed as cytotoxic. 1.6% of 360,000 active. AID 686970;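 note: NT is the 2HG producing partner of a matched IDH1 knockdown line; nearly all actives have a fitted effect of over 55% in size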
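Viability by CellTiter-Glo luminescence after 48 h compound exposure at 37C of HT-1080-NT cells (750/well, RPMI, 5% FBS). % activity scaled between DMSO wells and medium-only wells, then curve-fitted and categorized by curve class.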
A number is an active result; ! = not active in a repeat; [ ] = dose if it differs, or a comment. The sample as a whole holds a higher share of hits than the screen did. Unless noted, calls come from the whole dose curve; as a rule, active = well fitted curve in the direction sought with a large enough effect; inconclusive = small, poorly fitted or top-dose-only effect, or another doubt; inactive = no such curve, though single readings can be large; an effect the other way counts as inactive or inconclusive.

How did CCOC(=O)[C@]12Cc3cc(OC)ccc3[C@H]1N(C(C)C)C(=O)c1cc(OC)ccc12 do in these assays?
IL-1B inflam inh: -116.6; TDP1 cell CPT: 20.6µM; 12-LOX inh: inconclusive; HT1080 IDH1KD tx: 20.6µM; DT40 TDP1 no CPT: 18.4µM; HT1080NT lethal: 20.6µM

How did N#CC(C#N)=Cc1ccc(O)c(O)c1 do in these assays?
IL-1B inflam inh: inactive; TDP1 cell CPT: 21µM!; 12-LOX inh: 25µM!; HT1080 IDH1KD tx: inactive; DT40 TDP1 no CPT: 19µM!; HT1080NT lethal: inactive

Results for C#CCN(C)C[C@H]1CN2CC[C@H]1C[C@@H]2CNS(=O)(=O)c1cccs1 ?
12-LOX inh: inactive

How did Cc1ncc(CNC(=O)N(CCCl)N=O)c(N)n1 do in these assays?
IL-1B inflam inh: inactive; TDP1 cell CPT: 21µM!; 12-LOX inh: inactive; HT1080 IDH1KD tx: inactive; DT40 TDP1 no CPT: inconclusive; HT1080NT lethal: inactive

What do the screens show for `Cc1nccc(N2CCN(C)C3(CCC(=O)N(C)CC3)C2)n1` (stereo not drawn)?
12-LOX inh: inactive

What do the screens show for `C=C[C@H]1CN2CC[C@H]1C[C@@H]2CNC(=O)C(CC)CC`?
12-LOX inh: inactive

How did COC(=O)[C@@H]1[C@@H](C(=O)OC)C2(c3ccccc3-c3ccccc32)N(c2ccc(Cl)cc2)N1C#N do in these assays?
IL-1B inflam inh: -99; TDP1 cell CPT: 2.6µM; 12-LOX inh: inactive; HT1080 IDH1KD tx: 5.8µM; DT40 TDP1 no CPT: 2.6µM; HT1080NT lethal: 4.6µM

How did O=C(NC[C@H]1C[C@@H]2CCN1C[C@@H]2CN1CCCC1)c1ccccc1 do in these assays?
12-LOX inh: inactive

How did C[N+](C)(Cc1ccccc1)CC(Br)CBr (stereo not drawn) do in these assays?
12-LOX inh: inactive

How did ClCCN(CCCl)c1ccc(-n2cnc3c(Cl)ncnc32)cc1 do in these assays?
IL-1B inflam inh: -96; TDP1 cell CPT: 6.5µM; 12-LOX inh: inactive; HT1080 IDH1KD tx: 23µM; DT40 TDP1 no CPT: 6.5µM; HT1080NT lethal: inconclusive

Results for O=C(c1ccc(F)cc1)N1C[C@@H]2C[C@H](C1)c1c(/C=C/c3ccc(Cl)cc3)ccc(=O)n1C2 ?
12-LOX inh: inactive

Results for COc1cc2c(cc1OC)[C@@H]1C(=O)c3ccc(OC)c(CC=C(C)C)c3OC1CO2 (stereo partly drawn) ?
TDP1 cell CPT: 2.9µM; DT40 TDP1 no CPT: 1.6µM

How did Cc1ccc(C)c(NC(=O)Cn2nc(C)c3nn(-c4ccc(Cl)cc4)c(C)c3c2=O)c1 do in these assays?
TDP1 cell CPT: 23µM; 12-LOX inh: inconclusive; DT40 TDP1 no CPT: 18µM

What do the screens show for `O=C(N[C@H]1N=C(c2ccccc2F)c2cccc3c2N(CC3)C1=O)c1cc2ccccc2[nH]1`?
TDP1 cell CPT: inactive; 12-LOX inh: inactive[22.9 µM]; DT40 TDP1 no CPT: inactive

What do the screens show for `CCN(CC)C1=NC(=[N+](CC)CC)c2ccccc21`?
IL-1B inflam inh: inconclusive; TDP1 cell CPT: 0.65µM; 12-LOX inh: inactive; HT1080 IDH1KD tx: 13µM; DT40 TDP1 no CPT: 0.41µM; HT1080NT lethal: inconclusive

What do the screens show for `COc1cccc(NC(=O)CN2CC(c3ccccc3)CC2=O)c1` (stereo not drawn)?
IL-1B inflam inh: inactive; TDP1 cell CPT: inactive; 12-LOX inh: inactive; HT1080 IDH1KD tx: inactive; DT40 TDP1 no CPT: inactive; HT1080NT lethal: inactive

What do the screens show for `COC(=O)[C@]1(C)C[C@H]1[C@H](NP(=O)(c1ccccc1)c1ccccc1)c1ccccc1`?
IL-1B inflam inh: inactive; TDP1 cell CPT: inconclusive; 12-LOX inh: inactive; HT1080 IDH1KD tx: inactive; DT40 TDP1 no CPT: inconclusive; HT1080NT lethal: inactive

Results for c1nc2nc3c(c(N4CCNCC4)n2n1)CCCC3 ?
IL-1B inflam inh: inactive; TDP1 cell CPT: inactive; HT1080 IDH1KD tx: inactive; DT40 TDP1 no CPT: inactive; HT1080NT lethal: inactive

Results for O=C(NCCN1CCC2(CC1)C(=O)NCN2c1ccccc1)c1cccc(F)c1 ?
12-LOX inh: inactive

What do the screens show for `O=C1Nc2ccccc2CC12CCCN(Cc1ccncc1)C2` (stereo not drawn)?
12-LOX inh: inactive[6.33 µM]

How did CC(=O)Nc1ccc(CC(=O)N2CCN(Cc3ccccc3)CC2)cc1 do in these assays?
IL-1B inflam inh: inactive; TDP1 cell CPT: inactive; 12-LOX inh: inactive; HT1080 IDH1KD tx: inactive; DT40 TDP1 no CPT: inactive; HT1080NT lethal: inactive

What do the screens show for `CC(C)(C)c1cc(C=C(C#N)C#N)cc(C(C)(C)C)c1O`?
IL-1B inflam inh: -77; TDP1 cell CPT: 0.65µM; 12-LOX inh: inconclusive; HT1080 IDH1KD tx: 2.1µM; DT40 TDP1 no CPT: 0.65µM; HT1080NT lethal: 1.2µM

Results for COC1C=CC23c4cc5c(cc4CN(CC2O)C3C1)OCO5 (stereo not drawn) ?
TDP1 cell CPT: 2.1µM; DT40 TDP1 no CPT: 1.3µM

How did C=C(C)C1Cc2c(ccc3c(=O)c4c(oc23)COc2cc(OC)c(OC)cc2-4)O1 (stereo not drawn) do in these assays?
TDP1 cell CPT: inactive[9.04 µM]; 12-LOX inh: inactive; DT40 TDP1 no CPT: inactive[9.04 µM]

Results for CC(C)(O)c1cn(C[C@H]2C[C@@H]3CCN2C[C@@H]3C(=O)N2CCOCC2)nn1 ?
12-LOX inh: inactive

Results for CCCS(=O)(=O)N1CC(COC)C2(CCNCC2)C1 (stereo not drawn) ?
12-LOX inh: inactive

What do the screens show for `Cc1ccc(CN2C3CCCC2CC(NC(=S)NCc2ccccc2)C3)cc1` (stereo not drawn)?
IL-1B inflam inh: -65; TDP1 cell CPT: inconclusive; 12-LOX inh: inconclusive; HT1080 IDH1KD tx: inconclusive; DT40 TDP1 no CPT: inconclusive; HT1080NT lethal: 23µM

How did CCCNC(=O)COC(=O)c1cn(C)c2ccccc12 do in these assays?
12-LOX inh: inactive

Results for Cc1ccc(C(C)C)cc1OCC(=O)N1CCN(Cc2nc(N)c3ccccc3n2)CC1 ?
12-LOX inh: inactive

Results for CCOC(=O)c1cccc(-[n+]2c(-c3ccccc3)cc(-c3ccccc3)cc2-c2ccccc2)c1 ?
IL-1B inflam inh: -67; TDP1 cell CPT: 1.6µM; 12-LOX inh: inactive; HT1080 IDH1KD tx: 18µM; DT40 TDP1 no CPT: 1.6µM; HT1080NT lethal: inconclusive
